Test results reported in the supplement of paper PMC3545927.
The list shows a part of the results. How many sequences the whole screen found active is unknown.

Target: furin, P09958
Assay: furin cleavage Z-score vs untreated control; higher = more cleavage, active = 3.5 or more, inactive = 1 or less, 8 variable residues between constant flanks
How it was run: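 Furin-free reactions served as the baseline for the cleavage Z-score, which is the log read count lowess-adjusted and scaled by median absolute deviation. Counts came from released DNA, adapter-tagged by PCR and sequenced. Purified furin had cut 8-mer peptides fused to a cDNA oligonucleotide on magnetic beads during 7.5, 15 or 30 min at 1:10 enzyme:substrate.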
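Note: purified furin at 1:10 enzyme:substrate in 50 mM HEPES pH 7.5.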

furin, P09958, sequence (P09958 whole entry): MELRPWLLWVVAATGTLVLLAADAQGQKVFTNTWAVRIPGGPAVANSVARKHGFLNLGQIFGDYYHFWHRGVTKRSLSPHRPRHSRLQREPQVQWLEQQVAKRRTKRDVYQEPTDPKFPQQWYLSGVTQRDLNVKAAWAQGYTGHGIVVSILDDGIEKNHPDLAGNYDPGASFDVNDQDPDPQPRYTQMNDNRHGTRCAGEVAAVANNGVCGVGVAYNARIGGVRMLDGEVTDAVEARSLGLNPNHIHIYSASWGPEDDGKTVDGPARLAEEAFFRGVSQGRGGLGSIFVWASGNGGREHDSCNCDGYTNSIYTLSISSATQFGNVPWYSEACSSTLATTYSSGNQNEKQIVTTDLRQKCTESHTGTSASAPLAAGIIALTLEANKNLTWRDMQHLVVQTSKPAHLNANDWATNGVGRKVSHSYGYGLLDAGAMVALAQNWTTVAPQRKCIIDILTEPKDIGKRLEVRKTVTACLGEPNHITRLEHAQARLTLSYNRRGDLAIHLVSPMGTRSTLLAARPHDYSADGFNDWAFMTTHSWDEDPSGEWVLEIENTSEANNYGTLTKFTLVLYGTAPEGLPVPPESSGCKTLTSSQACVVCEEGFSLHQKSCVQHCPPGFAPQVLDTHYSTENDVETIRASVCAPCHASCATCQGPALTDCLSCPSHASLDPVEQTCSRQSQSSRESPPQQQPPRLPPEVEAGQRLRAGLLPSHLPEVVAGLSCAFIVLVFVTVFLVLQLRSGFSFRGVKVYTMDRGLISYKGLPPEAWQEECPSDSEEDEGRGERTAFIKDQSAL

| Sequence | furin cleavage Z-score (7.5 min) | furin cleavage Z-score (15 min) | furin cleavage Z-score (30 min) |
| --- | --- | --- | --- |
| CAEGCGWAGWAGNASASA [HC205] | -0.871 (inactive) | 1.45 | -1.04 (inactive) |
| CATESDIRTEAGNASASA [HC1485] | -0.326 (inactive) | -0.524 (inactive) | -0.55 (inactive) |
| CAVVCCSMSRAGNASASA [HC2093] | 0.591 (inactive) | 1.03 | 0.426 (inactive) |
| CARWKRQNFHAGNASASA [FS-2471] | 1.47 | 0.449 (inactive) | 3.01 |
| CARWKRYQRSAGNASASA [FS-142] | 9.87 (active) | 10.7 (active) | 9.68 (active) |
| CARWKRYRRWAGNASASA [FS-1077] | 10.1 (active) | 12.1 (active) | 10.9 (active) |
| CARWKRTQRHAGNASASA [FS-2623] | 8.7 (active) | 11.5 (active) | 8.86 (active) |
| CARWGRYEGGAGNASASA [FS-2844] | -0.438 (inactive) | -2.78 (inactive) | -1.36 (inactive) |
| CARWKRTQSQAGNASASA [FS-2845] | -0.543 (inactive) | 1.6 | 1.76 |
| CALVVLATATAGNASASA [HC832] | 1.79 | 1.59 | 0.476 (inactive) |
| CAREECSQHLAGNASASA [HC1673] | 1.67 | 1.9 | 0.967 (inactive) |
| CAEERREKREAGNASASA [FS-905] | 4.27 (active) | 4.96 (active) | 6.98 (active) |
| CAWARRHKREAGNASASA [FS-1502] | 10.7 (active) | 9.83 (active) | 7.82 (active) |
| CANDIREKREAGNASASA [FS-179] | 3.92 (active) | 4.37 (active) | 4.65 (active) |
| CANKARLKKIAGNASASA [FS-694] | -0.0765 (inactive) | -1.98 (inactive) | -2.55 (inactive) |
| CASTKCSAHLAGNASASA [HC2514] | -0.0801 (inactive) | 1.2 | 0.075 (inactive) |
| CATCTTPCSGAGNASASA [HC1958] | -0.852 (inactive) | 0.00782 (inactive) | -0.733 (inactive) |
| CAHQNIVDVQAGNASASA [HC507] | -1.69 (inactive) | -1.38 (inactive) | 0.384 (inactive) |
| CAYNNRPWRPAGNASASA [FS-392] | -1.33 (inactive) | -0.755 (inactive) | -0.205 (inactive) |
| CARRGRFLNQAGNASASA [FS-3047] | -0.612 (inactive) | -0.298 (inactive) | 1.14 |
| CATVSRTGRQAGNASASA [FS-1660] | 0.744 (inactive) | 2.19 | 3.07 |
| CAHNNRVGRQAGNASASA [FS-596] | 3.21 | 3.29 | 4.86 (active) |
| CACRFRFGRQAGNASASA [FS-405] | 2.68 | 3.98 (active) | 2.63 |
| CATGDNTTTSAGNASASA [HC1341] | 0.632 (inactive) | 0.808 (inactive) | -0.0812 (inactive) |
| CAEVMCHRPSAGNASASA [HC2346] | -0.818 (inactive) | -0.184 (inactive) | 0.158 (inactive) |
| CADCMEECSQAGNASASA [HC1820] | -0.19 (inactive) | 0.0434 (inactive) | -0.219 (inactive) |
| CAARVAIKSLAGNASASA [HC1495] | -0.648 (inactive) | -1.12 (inactive) | -0.674 (inactive) |
